The record followed here is PubChem BioAssay (Tox21).

Values joined by “and” are separate entries in the source; they are usually repeats but may differ in a detail not shown here. Equal values may be shown once. Results filed as inconclusive are left out. Some compounds were tested as several samples or in several runs, with calls that do not always agree. Active and inactive are the calls of the source. Unless noted, calls come from the whole dose curve; as a rule, active = well fitted curve in the direction sought with a large enough effect in the repeat runs; inconclusive = weak or mixed curves; inactive = no such curve, though single readings can be large; an effect the other way counts as inactive or inconclusive.

The nature of assay [1]: qHTS assay to identify small molecule agonists of the constitutive androstane receptor (CAR) signaling pathway - cell viability counter screen (AID 1224836). Note: nearly all actives have a fitted effect of over 45% in size. The gist of the method: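 Counter screen multiplexed with the CAR reporter readout: HepG2 cells co-transfected with hCAR and the CYP2B6-2.2kb construct receive a 15-concentration compound series and 0.75 uM PK11195 (final), then CellTiter-Fluor fluorescence is read after 23 h.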
Background: In qHTS, concentration-response curves come from the screen itself.

Assay [2] can be described thus: qHTS assay to identify small molecule antagonists of the constitutive androstane receptor (CAR) signaling pathway - cell viability counter screen (AID 1224837). Note: nearly all actives have a fitted effect of over 45% in size. The gist of the method: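 In quantitative HTS format, compounds at 15 concentrations were applied to HepG2 cells double-transfected with hCAR and CYP2B6-2.2kb under 50 nM CITCO stimulation; live-cell protease activity was read after 23 hr via CellTiter-Fluor.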

The target in assay [3] is Nuclear receptor subfamily 1 group I member 3 (Homo sapiens) (UniProt Q14994). Kind of assay: qHTS assay to identify small molecule antagonists of the constitutive androstane receptor (CAR) signaling pathway (AID 1224838). Note: nearly all actives have a fitted effect of over 40% in size. An outline of the steps: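 CITCO-stimulated (50 nM final) HepG2 cells stably transfected with hCAR and CYP2B6-2.2kb luciferase were exposed to compounds at 15 concentrations for 24 h at 37 C/5% CO2. A luciferase reagent was added and luminescence recorded after 30 min.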

The target is the same in assay [4]. Kind of assay: qHTS assay to identify small molecule agonists of the constitutive androstane receptor (CAR) signaling pathway (AID 1224839). Note: nearly all actives have a fitted effect of over 15% in size. Note: potency is the fitted concentration of half-maximal effect. The gist of the method:
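A 15-concentration quantitative screen uses HepG2 cells co-transfected stably with human CAR and CYP2B6-2.2kb reporter. Treatment lasts 24 h with 0.75 uM PK11195 final present; ONE-Glo luminescence is the signal.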

Assay [5] in a line: qHTS assay to identify small molecule antagonists of the estrogen related receptor signaling pathway with the pleiotropic PPARgamma coactivator (PGC) from Tox21 10K library - cell viability counter screen (AID 1224840; active = well fitted cell-killing curve with a large enough effect in the repeat runs, not every such curve was filed as active; note: nearly all actives have a fitted effect of over 40% in size). An outline of the steps: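 Viability counter screen, PGC/ERR cells: 17.5 h compound exposure at 37 C, CellTiter-Fluor fluorescence endpoint.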
The nature of assay [6]: qHTS assay to identify small molecule antagonists of the estrogen related receptor signaling pathway with the pleiotropic PPARgamma coactivator (PGC) from Tox21 10K library (AID 1224841; call rule not given here; note: actives are mostly falling curves and most rising ones were filed inactive; nearly all actives have a fitted effect of over 50% in size). An outline of the steps:
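In the PGC/ERR line, DMSO solutions of test chemicals are pin-delivered to 2,000 cells/well six hours after dispensing. Following eighteen hours' incubation, One-Glo reagent is added and luminescence recorded.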

Assay [7] deals with Thyrotropin receptor (Homo sapiens) (UniProt P16473). Nature of the assay: qHTS assay to identify small molecule agonists of the thyroid stimulating hormone receptor (TSHR) signaling pathway (AID 1224843; calls by dose curve; note: nearly all actives have a fitted effect of over 45% in size). The gist of the method: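 A cell-based cAMP HTRF format was run in TSHR-transfected HEK293 cells, 800 per well. Treatment: 30 min, room temperature. Detection: 1 h with labelled cAMP and anti-cAMP cryptate. Concentration-response over 15 points, three replicates.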

Assay [8] in a line: qHTS assay to identify small molecule agonists of the hypoxia (HIF-1) signaling pathway - cell viability counter screen (AID 1224844; calls by dose curve; note: nearly all actives have a fitted effect of over 50% in size). The gist of the method: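 Same wells as the HIF-1 reporter screen; ME-180 cells carrying HRE-bla, 17 hr treatment at 37C; CellTiter-Glo luminescence read after 30 min at room temperature.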
A short description of assay [9]: qHTS assay to identify small molecule agonists of H2AX (AID 1224845; active = well fitted activation curve with a large enough effect in the signal ratio in the repeat runs, not every such curve was filed as active; the % refers to the signal ratio). The gist of the method:
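Phospho-H2AX Ser139 measured by HTRF (ex 320 nm; em 665 and 620 nm) after 24 hr antibody incubation. Compounds, 15 concentrations, 0.76% DMSO, were applied to CHO-K1 cells for 3hr at 37C before lysis.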

Assay [10] can be described thus: qHTS assay to identify small molecule agonists of the hypoxia (HIF-1) signaling pathway (AID 1224846; active = well fitted activation curve with a large enough effect in the signal ratio in the repeat runs, not every such curve was filed as active; the % refers to the signal ratio). An outline of the steps: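 In ME-180 cells bearing an HRE-bla construct, 17 h treatment with DMSO-dissolved compounds at 37C was followed by CCF4-AM loading to quantify reporter induction.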
A short description of assay [11]: qHTS assay to identify small molecule agonists of H2AX - cell viability counter screen (AID 1224847; calls by dose curve; note: top concentration of the series differs between compounds; nearly all actives have a fitted effect of over 30% in size). An outline of the steps:
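We seed wild-type CHO-K1 cells overnight, treat them for 3 hr at 37C with compounds in 15-concentration series, and quantify remaining viability by CellTiter-Glo luminescence.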

The nature of assay [12]: qHTS assay to identify small molecule antagonists of the estrogen related receptor (ERR) signaling pathway from Tox21 library (AID 1224848). Note: nearly all actives have a fitted effect of over 50% in size. An outline of the steps:
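ERR cell line, 2,000 cells/well. 6 h settle, then compound (DMSO) added; 18 h at 37 C; ONE-Glo luminescence after 30 min RT.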

Assay [13] is described as follows: qHTS assay to identify small molecule agonists of the estrogen related receptor (ERR) signaling pathway from Tox21 library (AID 1224849; calls by dose curve; note: nearly all actives have a fitted effect of over 15% in size). The note with it: ERR reporter cell line, ONE-Glo luciferase, 18 h; at 92.4 µM (top of the series). An outline of the steps:
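Reporter cells (ERR, NTP source) treated with Tox21 10K compounds 18 h, 37 C. Readout: ONE-Glo luminescence, 30 min RT.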

A short description of assay [14]: qHTS RealTime-Glo MT Cell Viability Assay in HepG2 cells - 24 hour (AID 1224867). Note: nearly all actives have a fitted effect of over 50% in size. The gist of the method: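 Tox21 10K library screened in qHTS format on HepG2 cells carrying RealTime-Glo reagents. Compounds were added after a 5 h preincubation, and the luminescent signal from continuous culture was measured repeatedly during 40 h treatment.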
A short description of assay [15]: qHTS RealTime-Glo MT Cell Viability Assay in HEK293 cells - 32 hour (AID 1224868). Note: nearly all actives have a fitted effect of over 50% in size. Note: potency is the fitted concentration of half-maximal effect. An outline of the steps: (§1)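 Luminescence generated by NanoLuc from substrate produced by living HEK293 cells served as the viability signal. Each value reflects the reading at its stated time point during continuous 40 h compound exposure at 37 C.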
Assay [16] is described as follows: A CellTox Green Cytotoxicity Assay to monitor cytotoxicity in HEK293 cells - 0 hour (AID 1224869). Note: nearly all actives have a fitted effect of over 50% in size. An outline of the steps:
(§2)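 Homogeneous no-lysis format: HEK293 cell suspension mixed with CellTox Green reagent, seeded, incubated 5 h at 37 C/5% CO2, then dosed by pintool with compound in DMSO.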

The nature of assay [17]: qHTS RealTime-Glo MT Cell Viability Assay in HepG2 cells - 40 hour (AID 1224870). Note: nearly all actives have a fitted effect of over 50% in size. An outline of the steps:
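Real-time viability: cells seeded at 600 per well together with NanoLuc and cell-permeant prosubstrate, compounds added after 5 h incubation. Luminescence tracked at 0, 8, 16, 24, 32 and 40 h of exposure.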

A short description of assay [18]: A CellTox Green Cytotoxicity Assay to monitor cytotoxicity in HEK293 cells - 40 hour (AID 1224871). Note: nearly all actives have a fitted effect of over 45% in size. Note: potency is the fitted concentration of half-maximal effect. The gist of the method:
as §2

Assay [19] is described as follows: qHTS RealTime-Glo MT Cell Viability Assay in HEK293 cells - 16 hour (AID 1224872). Note: nearly all actives have a fitted effect of over 50% in size. Note: potency is the fitted concentration of half-maximal effect. An outline of the steps: as §1
Assay [20] can be described thus: qHTS assay to identify small molecule agonists of the estrogen related receptor signaling pathway with the pleiotropic PPARgamma coactivator (PGC) from Tox21 10K library (AID 1224842). Note: nearly all actives have a fitted effect of over 15% in size. The gist of the method:
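Luminescence from One-Glo (30 min, room temperature) measured after PGC/ERR cells had 18 h at 37 C with pinned compound (23 nL in DMSO). Cells had been seeded at 2,000 per well and pre-incubated 6 h.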
% is set by controls: 0 for no effect and ±100 for the full control effect.

Sequence of Nuclear receptor subfamily 1 group I member 3 (Homo sapiens) (Q14994 whole entry, looked up): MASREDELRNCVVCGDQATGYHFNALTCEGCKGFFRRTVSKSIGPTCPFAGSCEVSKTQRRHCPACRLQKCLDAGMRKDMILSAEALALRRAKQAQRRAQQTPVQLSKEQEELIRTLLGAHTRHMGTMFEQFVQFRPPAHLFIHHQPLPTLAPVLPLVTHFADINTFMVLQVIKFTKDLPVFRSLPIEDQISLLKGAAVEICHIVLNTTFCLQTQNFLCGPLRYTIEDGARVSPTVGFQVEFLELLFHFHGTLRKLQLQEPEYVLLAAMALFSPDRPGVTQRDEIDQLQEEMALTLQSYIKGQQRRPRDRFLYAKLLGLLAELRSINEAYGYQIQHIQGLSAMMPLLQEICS
Sequence of Thyrotropin receptor (Homo sapiens) (P16473 whole entry, looked up): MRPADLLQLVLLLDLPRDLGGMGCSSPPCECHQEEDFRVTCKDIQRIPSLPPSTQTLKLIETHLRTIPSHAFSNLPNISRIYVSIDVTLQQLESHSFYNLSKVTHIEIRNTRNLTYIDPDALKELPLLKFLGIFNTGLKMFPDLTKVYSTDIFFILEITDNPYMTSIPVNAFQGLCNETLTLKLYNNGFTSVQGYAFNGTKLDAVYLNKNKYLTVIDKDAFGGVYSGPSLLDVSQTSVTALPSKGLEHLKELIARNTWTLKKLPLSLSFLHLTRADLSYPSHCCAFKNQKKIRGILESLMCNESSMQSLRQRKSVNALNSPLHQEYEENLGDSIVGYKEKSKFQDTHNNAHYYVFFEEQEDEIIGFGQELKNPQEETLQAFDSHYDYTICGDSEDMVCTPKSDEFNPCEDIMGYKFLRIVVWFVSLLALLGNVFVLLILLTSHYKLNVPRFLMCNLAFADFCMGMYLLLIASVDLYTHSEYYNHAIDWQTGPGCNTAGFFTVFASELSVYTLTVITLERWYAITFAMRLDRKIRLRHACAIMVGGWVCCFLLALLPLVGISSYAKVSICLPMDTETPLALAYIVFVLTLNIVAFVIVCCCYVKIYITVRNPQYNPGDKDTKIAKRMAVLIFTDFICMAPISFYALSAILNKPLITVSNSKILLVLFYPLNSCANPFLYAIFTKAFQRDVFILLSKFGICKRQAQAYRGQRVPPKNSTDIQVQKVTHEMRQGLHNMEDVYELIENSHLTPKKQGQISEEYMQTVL

For `C=CS(=O)(=O)O`, the Potency result in assay [1], in [2], in assay [3], in [4], in assay [5] and in [6] was “inactive” throughout. In addition, the Potency result in [7], in assay [8], in [9], in assay [10], in assay [11] and in assay [12] was “inactive” each time. For the same compound, the Potency entry in assay [14], in assay [15], in [16], in assay [17], in assay [18] and in [19] was “inactive” throughout. Moreover, the activity change, positive = activation in assay [13] was -0.911% (inactive).

For `CC(=O)C1=C(C)[C@@H]2C[C@@]3(C1)[C@H](C)CC[C@H]3C2(C)C`, the Potency entry in assay [1], in assay [2], in assay [3], in [5], in [7] and in [8] was “inactive” in each case. The Potency result in assay [9], in assay [10], in [11], in assay [14], in assay [15] and in assay [16] was “inactive” throughout. The Potency entry in assay [17] and in [19] was “inactive” in each case. Besides, the Potency in assay [4] was 40.3 µM (active) and 27.3 µM (active); in [18], 32.3 µM (active) and inactive.

As to `CCOc1ccc2c(c1)C(C)=CC(C)(C)N2`, the Potency entry in assay [1], in [2], in assay [3], in assay [5], in assay [6] and in assay [7] was “inactive” throughout. The Potency entry in assay [8], in assay [9], in assay [11], in assay [12], in assay [14] and in [15] was “inactive” throughout. For the same compound, the Potency entry in [16], in assay [17], in assay [18] and in [19] was “inactive” throughout. Besides, in assay [4], the Potency is 27.2 µM (active) and 27.3 µM (active). Besides, the activity change, positive = activation in [13] is 1.57% (inactive) and 2.85% (inactive).

As to `Cc1cc(C(C)(C)C)c(O)c(C(C)(C)C)c1`, the Potency entry in assay [1], in assay [2], in assay [3], in assay [4], in assay [5] and in assay [7] was “inactive” in each case. Moreover, the Potency entry in assay [8], in [9], in [10], in assay [14], in assay [15] and in assay [16] was “inactive” in each case. Further, the Potency result in [17] and in [19] was “inactive” each time. For the same compound, the Potency in [18] was 49.1 µM (active).

For `O`, the Potency entry in assay [1], in assay [2], in assay [5], in assay [7], in assay [9] and in assay [10] was “inactive” each time. The Potency result in [11], in [14], in [15], in assay [16], in assay [17] and in assay [18] was “inactive” in each case. In addition, in assay [19], the Potency result is “inactive”.

Turning to `CC(=O)O[C@]1(C(C)=O)CC[C@H]2[C@@H]3C[C@H](C)C4=CC(=O)CC[C@]4(C)[C@H]3CC[C@@]21C`, the Potency entry in assay [1], in assay [3], in assay [4], in assay [5], in assay [7] and in assay [8] was “inactive” each time. For the same compound, the Potency result in assay [9], in [10], in assay [11], in assay [14], in assay [16] and in assay [17] was “inactive” in each case. In addition, the Potency is 19.5 µM (active) and 10.7 µM (active) in assay [15]; 48.9 µM (active) and inactive in assay [18]; 17.4 µM (active) in assay [19].

Regarding `Cc1cccc([N+](=O)[O-])c1C(=O)O`, the Potency result in assay [1], in assay [3], in [4], in assay [5], in assay [6] and in assay [20] was “inactive” throughout. In addition, the Potency result in assay [7], in [8], in assay [9], in [10], in [12] and in assay [14] was “inactive” throughout. The Potency result in assay [15], in assay [16], in assay [17], in [18] and in [19] was “inactive” in each case. In addition, the activity change, positive = activation in assay [13] is 4.9% (inactive).
